Results filed as inconclusive are left out. Calls of active or inactive are those of the source. Unless noted, calls come from the whole dose curve; as a rule, active = well fitted curve in the direction sought with a large enough effect in the repeat runs; inconclusive = weak or mixed curves; inactive = no such curve, though single readings can be large; an effect the other way counts as inactive or inconclusive.
Key:
[1] = qHTS assay to identify small molecule agonists of the estrogen related receptor (ERR) signaling pathway from Tox21 library (AID 1224849; calls by dose curve; note: nearly all actives have a fitted effect of over 15% in size)
Procedure, shortened: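 Six hours post-seeding at 37 C/5% CO2, ERR cells receive DMSO-solubilised compounds; after 18 h at 37 C, ONE-Glo reagent is applied and luminescence recorded.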

[2] = qHTS RealTime-Glo MT Cell Viability Assay in HEK293 cells - 32 hour (AID 1224868); note: top concentration of the series differs between compounds; nearly all actives have a fitted effect of over 50% in size
Procedure, shortened: (§1)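 Quantitative high-throughput screen of the Tox21 10K library in HEK293: cells and RealTime-Glo reagents plated together, compound added at 5 h, luminescence monitored through 40 h at 37 C.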

[3] = A CellTox Green Cytotoxicity Assay to monitor cytotoxicity in HEK293 cells - 0 hour (AID 1224869); note: nearly all actives have a fitted effect of over 50% in size
Procedure, shortened: (§2)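 Seeding of HEK293 cells together with cytotoxicity dye preceded a 5 h incubation at 37 C/5% CO2. Test compounds in DMSO were then added and fluorescence monitored across 40 h.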

[4] = qHTS RealTime-Glo MT Cell Viability Assay in HepG2 cells - 40 hour (AID 1224870); note: nearly all actives have a fitted effect of over 50% in size
Procedure, shortened: (§3)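 HepG2 cells (600/well) mixed with RealTime-Glo MT reagent, settled 5 h at 37 C/5% CO2 before compound addition. Nonlytic NanoLuc luminescence from viable-cell prosubstrate reduction read repeatedly during 40 h treatment at 37 C.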

[5] = A CellTox Green Cytotoxicity Assay to monitor cytotoxicity in HEK293 cells - 40 hour (AID 1224871); note: nearly all actives have a fitted effect of over 45% in size
Procedure, shortened: as §2

[6] = qHTS RealTime-Glo MT Cell Viability Assay in HEK293 cells - 16 hour (AID 1224872); note: top concentration of the series differs between compounds; nearly all actives have a fitted effect of over 50% in size
Procedure, shortened: as §1

[7] = qHTS RealTime-Glo MT Cell Viability Assay in HepG2 cells - 8 hour (AID 1224873); note: nearly all actives have a fitted effect of over 55% in size
Procedure, shortened: as §3

[8] = qHTS RealTime-Glo MT Cell Viability Assay in HEK293 cells - 40 hour (AID 1224874); conditions: RealTime-Glo luminescence; max response: active compounds read low; note: nearly all actives have a fitted effect of over 50% in size
Procedure, shortened: (§4)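 Tox21 screen in HEK293 using RealTime-Glo MT chemistry, with cells and reagent co-dispensed. Luminescence proportional to viable cell number was captured at intervals during 40 h compound exposure at 37 C.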

[9] = A CellTox Green Cytotoxicity Assay to monitor cytotoxicity in HEK293 cells - 24 hour (AID 1224875); note: series mostly up to about 77 µM; nearly all actives have a fitted effect of over 45% in size
Procedure, shortened: as §2

[10] = qHTS RealTime-Glo MT Cell Viability Assay in HepG2 cells - 32 hour (AID 1224877); note: nearly all actives have a fitted effect of over 55% in size
Procedure, shortened: (§5)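 Compound treatment began 5 h after plating HepG2 cells (600/well) with NanoLuc luciferase and prosubstrate. Plates stayed at 37 C for 40 h; luminescence was captured at six time points, 0 h through 40 h.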

[11] = A CellTox Green Cytotoxicity Assay to monitor cytotoxicity in HepG2 cells - 24 hour (AID 1224878); note: nearly all actives have a fitted effect of over 45% in size
Procedure, shortened: (§6)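 Nonlytic assay: viable cells exclude the dye, so fluorescence scales with cell death. HepG2 at 600 cells/well, compounds added after 5 h, signal read across 40 h.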

[12] = A CellTox Green Cytotoxicity Assay to monitor cytotoxicity in HepG2 cells - 40 hour (AID 1224879); note: nearly all actives have a fitted effect of over 40% in size
Procedure, shortened: as §6

[13] = qHTS RealTime-Glo MT Cell Viability Assay in HEK293 cells - 0 hour (AID 1224880); note: top concentration of the series differs between compounds; nearly all actives have a fitted effect of over 45% in size
Procedure, shortened: as §4

[14] = A CellTox Green Cytotoxicity Assay to monitor cytotoxicity in HEK293 cells - 32 hour (AID 1224881); note: nearly all actives have a fitted effect of over 40% in size
Procedure, shortened: as §2

[15] = A CellTox Green Cytotoxicity Assay to monitor cytotoxicity in HepG2 cells - 0 hour (AID 1224882); note: nearly all actives have a fitted effect of over 35% in size
Procedure, shortened: as §6

[16] = A CellTox Green Cytotoxicity Assay to monitor cytotoxicity in HepG2 cells - 32 hour (AID 1224883); note: nearly all actives have a fitted effect of over 50% in size
Procedure, shortened: as §6

[17] = A CellTox Green Cytotoxicity Assay to monitor cytotoxicity in HEK293 cells - 8 hour (AID 1224884); note: nearly all actives have a fitted effect of over 35% in size
Procedure, shortened: as §2

[18] = qHTS RealTime-Glo MT Cell Viability Assay in HepG2 cells - 16 hour (AID 1224885); note: nearly all actives have a fitted effect of over 50% in size
Procedure, shortened: as §5

[19] = qHTS RealTime-Glo MT Cell Viability Assay in HepG2 cells - 24 hour (AID 1224867); note: nearly all actives have a fitted effect of over 50% in size
Procedure, shortened: as §5

[20] = A CellTox Green Cytotoxicity Assay to monitor cytotoxicity in HepG2 cells - 16 hour (AID 1224876); note: nearly all actives have a fitted effect of over 45% in size
Procedure, shortened: as §6
% is set by controls: 0 for no effect and ±100 for the full control effect.

Cn1c(=O)c2c(ncn2CC2OCCO2)n(C)c1=O
inactive: outcome [1] | Potency [2] | Potency [3] | outcome [4] | Potency [5] | Potency [6] | outcome [7] | max response [8] 7.08% | Potency [9] | outcome [10] | Potency [11] | Potency [12] | outcome [13] | Potency [14] | Potency [15] | Potency [16] | Potency [17] | outcome [18]

CCC(CO)CO
inactive: outcome [19] | Potency [2] | Potency [3] | outcome [4] | Potency [5] | Potency [6] | outcome [7] | max response [8] -4.1% | Potency [9] | Potency [20] | outcome [10] | Potency [11] | Potency [12] | outcome [13] | Potency [14] | Potency [15] | Potency [16] | Potency [17]

C=CCOCC(O)CCl (stereo unspecified)
inactive: outcome [19] | Potency [2] | Potency [3] | outcome [4] | Potency [5] | Potency [6] | outcome [7] | max response [8] 0.946% | Potency [9] | Potency [20] | outcome [10] | Potency [11] | Potency [12] | outcome [13] | Potency [14] | Potency [15] | Potency [16] | Potency [17] | outcome [18]

CC(=O)N1CCN(c2ccc(O)cc2)CC1
inactive: outcome [19] | Potency [2] | Potency [3] | outcome [4] | Potency [5] | Potency [6] | outcome [7] | max response [8] 7.56% | Potency [9] | Potency [20] | outcome [10] | Potency [11] | Potency [12] | outcome [13] | Potency [14] | Potency [15] | Potency [16] | Potency [17] | outcome [18]

CCOC(=O)CCCCCCCCC(=O)OCC
inactive: outcome [19] | Potency [2] | Potency [3] | outcome [4] | Potency [5] | Potency [6] | outcome [7] | max response [8] 5.25% | Potency [9] | Potency [20] | outcome [10] | Potency [11] | outcome [13] | Potency [14] | Potency [15] | Potency [16] | Potency [17] | outcome [18]

O=C(O)/C=C/c1ccccc1
inactive: outcome [1] | Potency [2] | Potency [3] | outcome [4] | Potency [5] | Potency [6] | outcome [7] | max response [8] -8.08% | Potency [9] | Potency [20] | outcome [10] | Potency [11] | outcome [13] | Potency [14] | Potency [15] | Potency [16] | Potency [17] | outcome [18]

O=C(c1ccc2c(c1)C(=O)OC2=O)c1ccc2c(c1)C(=O)OC2=O
inactive: outcome [19] | Potency [2] | Potency [3] | outcome [4] | Potency [5] | Potency [6] | outcome [7] | max response [8] -1.77% | Potency [9] | Potency [20] | outcome [10] | Potency [11] | Potency [12] | outcome [13] | Potency [14] | Potency [15] | Potency [16] | Potency [17] | outcome [18]

OCCCCCCCl
inactive: outcome [19] | Potency [2] | Potency [3] | outcome [4] | Potency [5] | Potency [6] | outcome [7] | max response [8] -5.21% | Potency [9] | Potency [20] | outcome [10] | Potency [11] | Potency [12] | outcome [13] | Potency [14] | Potency [16] | Potency [17] | outcome [18]

CC(=O)OC(C)c1ccccc1 (stereo unspecified)
inactive: outcome [19] | Potency [2] | Potency [3] | outcome [4] | Potency [5] | Potency [6] | outcome [7] | max response [8] 0.769% | Potency [9] | Potency [20] | outcome [10] | Potency [11] | Potency [12] | outcome [13] | Potency [14] | Potency [15] | Potency [16] | Potency [17]

COc1cc([N+](=O)[O-])ccc1N
inactive: outcome [19] | Potency [2] | Potency [3] | outcome [4] | Potency [5] | Potency [6] | outcome [7] | max response [8] -15.5% | Potency [9] | Potency [20] | outcome [10] | Potency [11] | Potency [12] | outcome [13] | Potency [14] | Potency [15] | Potency [16] | Potency [17] | outcome [18]

CN[C@@H]1[C@@H](O)[C@@H](O[C@@H]2[C@H](O)[C@H](O[C@H]3OC(CN)=CC[C@H]3N)[C@@H](N)C[C@H]2N)OCC1(C)O (stereo partly specified)
inactive: outcome [1] | Potency [2] | Potency [3] | outcome [4] | Potency [6] | outcome [7] | max response [8] 1.03% | Potency [9] | Potency [20] | Potency [11] | outcome [13] | Potency [14] | Potency [16] | Potency [17] | outcome [18]

NS(=O)(=O)c1cc2c(cc1Cl)NC(CC1CCCC1)NS2(=O)=O (stereo unspecified)
inactive: outcome [19] | Potency [2] | Potency [3] | outcome [4] | Potency [5] | Potency [6] | outcome [7] | max response [8] 5.55% | Potency [9] | outcome [10] | Potency [12] | outcome [13] | Potency [14] | Potency [17] | outcome [18]

O=C(O)c1ccccc1C(=O)OCc1ccccc1
inactive: outcome [19] | Potency [2] | Potency [3] | outcome [4] | Potency [5] | Potency [6] | max response [8] 3.76% | Potency [9] | Potency [20] | outcome [10] | Potency [12] | outcome [13] | Potency [14] | Potency [16] | Potency [17]

Nc1ccc(S(=O)(=O)NC(=O)c2ccccc2)cc1
inactive: outcome [19] | Potency [2] | Potency [3] | outcome [4] | Potency [6] | outcome [7] | max response [8] 2.96% | Potency [9] | Potency [20] | outcome [10] | Potency [11] | outcome [13] | Potency [14] | Potency [16] | Potency [17] | outcome [18]

O=S(=O)(O)SSS(=O)(=O)O
inactive: outcome [19] | Potency [2] | Potency [3] | outcome [4] | Potency [5] | Potency [6] | outcome [7] | max response [8] 4.41% | Potency [9] | Potency [20] | Potency [12] | outcome [13] | Potency [14] | Potency [15] | Potency [16] | Potency [17]

From PubChem BioAssay (Tox21)
